Legend:
Assay in all cases: DAPPL (digital affinity profiling via proximity ligation, sequencing); 10 mM Tris-HCl pH 7.5, 50 mM NaCl, 1 mM DTT, 4% glycerol, room temperature, 30 min; GST-TFs on glutathione beads, 16-mer random dsDNA library, 0.1% formaldehyde crosslink after washing; high values mean tight binding
FEV = molecular target: T1, FEV (Homo sapiens, UniProt Q99581 1-238); settings: protein: recombinant; tags: N-terminal GST; dsDNA, one strand shown
T1 sequence: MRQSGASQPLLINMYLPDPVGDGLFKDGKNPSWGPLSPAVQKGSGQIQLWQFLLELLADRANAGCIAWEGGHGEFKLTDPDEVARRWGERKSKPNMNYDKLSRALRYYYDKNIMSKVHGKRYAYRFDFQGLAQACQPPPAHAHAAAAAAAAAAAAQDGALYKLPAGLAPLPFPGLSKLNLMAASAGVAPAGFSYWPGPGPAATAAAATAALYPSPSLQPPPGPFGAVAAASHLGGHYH
Method in brief: (§1)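 Binding signal is each hexamer's read frequency for a factor divided by its frequency in the tag-only sample. The factors were GST-fused human transcription factors from yeast, captured on glutathione beads, DNA-barcoded and pooled with that sample. Pools were incubated with 200 nmole of a random double-stranded 16-mer DNA library in Tris/NaCl/DTT/glycerol buffer at room temperature for 30 min, then washed, crosslinked with 0.1% formaldehyde, proximity-ligated with BsaI/T4 ligase (1 h, 37 °C), PCR-amplified and sequenced on an Illumina NextSeq500.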

ETV5 = ETV5 (Homo sapiens, UniProt P41161 1-510); settings: protein: recombinant; tags: N-terminal GST; dsDNA, one strand shown
Method in brief: as §1

HSF1 = HSF1 (Homo sapiens, UniProt Q00613 1-529); settings: protein: recombinant; tags: N-terminal GST; chain copies: 3; dsDNA, one strand shown
Method in brief: as §1

SPIC = molecular target: T2, SPIC (Homo sapiens, UniProt Q8N5J4 1-248); settings: protein: recombinant; tags: N-terminal GST; dsDNA, one strand shown
T2 sequence: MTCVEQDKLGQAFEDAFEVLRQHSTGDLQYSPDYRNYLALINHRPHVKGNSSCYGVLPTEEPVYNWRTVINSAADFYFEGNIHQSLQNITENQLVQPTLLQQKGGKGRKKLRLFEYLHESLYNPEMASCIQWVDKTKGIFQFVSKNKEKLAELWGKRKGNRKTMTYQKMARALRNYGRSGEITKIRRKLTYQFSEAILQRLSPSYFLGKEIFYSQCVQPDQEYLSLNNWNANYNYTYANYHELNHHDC
Method in brief: as §1

ELF4 = ELF4 (Homo sapiens, UniProt Q99607 1-663); settings: protein: recombinant; tags: N-terminal GST; dsDNA, one strand shown
Method in brief: as §1

ELK4 = molecular target: T3, ELK4 (Homo sapiens, UniProt P28324-2 1-405); settings: protein: recombinant; tags: N-terminal GST; dsDNA, one strand shown
T3 sequence: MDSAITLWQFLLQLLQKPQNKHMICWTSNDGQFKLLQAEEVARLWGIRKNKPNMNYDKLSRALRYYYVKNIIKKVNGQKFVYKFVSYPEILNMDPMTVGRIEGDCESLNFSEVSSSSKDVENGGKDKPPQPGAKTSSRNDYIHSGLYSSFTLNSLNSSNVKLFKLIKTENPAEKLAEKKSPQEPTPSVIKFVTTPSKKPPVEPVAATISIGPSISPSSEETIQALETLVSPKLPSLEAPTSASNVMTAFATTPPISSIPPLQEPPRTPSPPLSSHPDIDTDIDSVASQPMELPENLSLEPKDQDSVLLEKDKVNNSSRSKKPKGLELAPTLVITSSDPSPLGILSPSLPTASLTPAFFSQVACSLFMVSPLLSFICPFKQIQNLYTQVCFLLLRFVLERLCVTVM
Method in brief: as §1

ETV2 = molecular target: T4, ETV2 (Homo sapiens, UniProt O00321 1-342); settings: protein: recombinant; tags: N-terminal GST; dsDNA, one strand shown
T4 sequence: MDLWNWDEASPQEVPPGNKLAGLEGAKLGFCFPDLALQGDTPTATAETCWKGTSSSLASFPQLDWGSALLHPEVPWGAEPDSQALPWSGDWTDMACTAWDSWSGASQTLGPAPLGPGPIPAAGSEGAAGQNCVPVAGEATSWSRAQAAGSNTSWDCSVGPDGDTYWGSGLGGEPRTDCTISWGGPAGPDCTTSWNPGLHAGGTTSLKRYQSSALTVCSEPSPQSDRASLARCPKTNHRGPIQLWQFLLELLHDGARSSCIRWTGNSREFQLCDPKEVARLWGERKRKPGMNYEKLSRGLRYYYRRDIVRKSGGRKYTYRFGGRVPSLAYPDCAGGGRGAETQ
Method in brief: as §1

ELF3 = molecular target: T5, ELF3 (Homo sapiens, UniProt P78545 1-371); settings: protein: recombinant; tags: N-terminal GST; dsDNA, one strand shown
T5 sequence: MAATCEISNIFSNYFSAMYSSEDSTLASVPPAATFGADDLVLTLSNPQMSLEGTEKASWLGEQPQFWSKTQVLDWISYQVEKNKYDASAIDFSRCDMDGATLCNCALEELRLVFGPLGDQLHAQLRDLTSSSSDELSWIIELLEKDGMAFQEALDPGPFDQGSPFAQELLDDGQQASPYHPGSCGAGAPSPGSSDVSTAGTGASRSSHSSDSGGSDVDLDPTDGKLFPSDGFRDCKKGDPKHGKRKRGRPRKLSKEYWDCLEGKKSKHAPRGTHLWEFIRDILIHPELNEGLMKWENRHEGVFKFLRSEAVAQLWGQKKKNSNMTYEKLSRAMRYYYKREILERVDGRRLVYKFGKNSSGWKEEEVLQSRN
Method in brief: as §1

CRX = CRX (Homo sapiens, UniProt O43186 1-299); settings: protein: recombinant; tags: N-terminal GST; dsDNA, one strand shown
Method in brief: as §1

ETV1 = ETV1 (Homo sapiens, UniProt P50549 1-477); settings: protein: recombinant; tags: N-terminal GST; dsDNA, one strand shown
Method in brief: as §1

ERF = molecular target: T6, ERF (Homo sapiens, UniProt P50548 1-548); settings: protein: recombinant; tags: N-terminal GST; dsDNA, one strand shown
T6 sequence: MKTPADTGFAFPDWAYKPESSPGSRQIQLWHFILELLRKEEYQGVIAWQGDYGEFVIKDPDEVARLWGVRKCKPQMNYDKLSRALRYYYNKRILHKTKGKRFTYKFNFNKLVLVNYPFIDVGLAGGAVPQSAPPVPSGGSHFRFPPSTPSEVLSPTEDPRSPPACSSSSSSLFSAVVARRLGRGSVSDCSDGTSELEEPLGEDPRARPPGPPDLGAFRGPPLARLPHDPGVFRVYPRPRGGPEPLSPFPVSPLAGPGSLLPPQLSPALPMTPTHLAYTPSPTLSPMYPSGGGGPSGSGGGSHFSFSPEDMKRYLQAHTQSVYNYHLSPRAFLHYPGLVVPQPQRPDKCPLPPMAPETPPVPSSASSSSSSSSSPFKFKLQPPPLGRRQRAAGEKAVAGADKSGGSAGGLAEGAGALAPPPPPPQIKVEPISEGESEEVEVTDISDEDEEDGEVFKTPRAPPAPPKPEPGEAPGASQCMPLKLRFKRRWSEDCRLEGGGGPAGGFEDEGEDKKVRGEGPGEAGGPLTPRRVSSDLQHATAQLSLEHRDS
Method in brief: as §1

ETV3L = molecular target: T7, ETV3L (Homo sapiens, UniProt Q6ZN32 1-361); settings: protein: recombinant; tags: N-terminal GST; dsDNA, one strand shown
T7 sequence: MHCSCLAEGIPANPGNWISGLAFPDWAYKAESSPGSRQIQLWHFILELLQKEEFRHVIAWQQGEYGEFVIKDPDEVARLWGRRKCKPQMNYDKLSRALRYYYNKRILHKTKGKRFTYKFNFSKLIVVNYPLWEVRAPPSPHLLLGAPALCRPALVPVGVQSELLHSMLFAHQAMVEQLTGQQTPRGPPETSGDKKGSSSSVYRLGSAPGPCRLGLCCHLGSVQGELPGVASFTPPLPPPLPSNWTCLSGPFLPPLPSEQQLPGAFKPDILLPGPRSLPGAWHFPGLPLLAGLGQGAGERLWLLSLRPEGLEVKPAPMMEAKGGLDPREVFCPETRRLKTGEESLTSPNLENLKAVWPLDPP
Method in brief: as §1

ETS2 = molecular target: T8, ETS2 (Homo sapiens, UniProt P15036 1-469); settings: protein: recombinant; tags: N-terminal GST; dsDNA, one strand shown
T8 sequence: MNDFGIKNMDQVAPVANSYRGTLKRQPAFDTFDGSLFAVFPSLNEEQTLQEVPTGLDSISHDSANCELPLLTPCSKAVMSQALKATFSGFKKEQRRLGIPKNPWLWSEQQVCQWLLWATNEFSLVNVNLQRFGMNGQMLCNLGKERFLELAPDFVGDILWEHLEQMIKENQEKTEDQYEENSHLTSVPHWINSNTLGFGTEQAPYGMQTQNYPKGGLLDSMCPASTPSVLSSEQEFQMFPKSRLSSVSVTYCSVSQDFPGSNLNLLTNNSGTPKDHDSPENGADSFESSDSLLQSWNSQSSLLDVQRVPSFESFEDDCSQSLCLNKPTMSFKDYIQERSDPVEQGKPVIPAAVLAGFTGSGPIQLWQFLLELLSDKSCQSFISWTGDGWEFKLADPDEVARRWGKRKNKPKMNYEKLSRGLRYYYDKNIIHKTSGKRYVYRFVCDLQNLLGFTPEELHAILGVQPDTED
Method in brief: as §1

SPDEF = molecular target: T9, SPDEF (Homo sapiens, UniProt O95238 1-335); settings: protein: recombinant; tags: N-terminal GST; dsDNA, one strand shown
T9 sequence: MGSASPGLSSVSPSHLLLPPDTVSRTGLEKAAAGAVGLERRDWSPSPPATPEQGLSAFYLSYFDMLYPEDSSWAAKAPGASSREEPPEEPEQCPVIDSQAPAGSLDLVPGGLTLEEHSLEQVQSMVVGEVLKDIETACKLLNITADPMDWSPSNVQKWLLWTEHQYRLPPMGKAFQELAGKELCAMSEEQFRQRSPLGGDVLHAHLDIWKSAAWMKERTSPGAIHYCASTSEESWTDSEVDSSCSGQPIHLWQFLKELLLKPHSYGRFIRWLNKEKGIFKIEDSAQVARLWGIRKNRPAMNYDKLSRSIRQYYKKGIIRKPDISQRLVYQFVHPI
Method in brief: as §1

ETV7 = molecular target: T10, ETV7 (Homo sapiens, UniProt Q9Y603 1-341); settings: protein: recombinant; tags: N-terminal GST; dsDNA, one strand shown
T10 sequence: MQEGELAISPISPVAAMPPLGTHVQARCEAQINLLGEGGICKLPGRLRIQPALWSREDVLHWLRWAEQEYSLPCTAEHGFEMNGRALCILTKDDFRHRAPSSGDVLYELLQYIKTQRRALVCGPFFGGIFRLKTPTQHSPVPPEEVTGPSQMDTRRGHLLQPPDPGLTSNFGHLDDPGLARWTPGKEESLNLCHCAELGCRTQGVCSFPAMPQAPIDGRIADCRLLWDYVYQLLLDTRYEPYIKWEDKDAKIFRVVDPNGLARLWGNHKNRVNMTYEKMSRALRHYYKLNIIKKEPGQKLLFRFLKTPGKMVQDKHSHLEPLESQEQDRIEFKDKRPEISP
Method in brief: as §1

ELF5 = molecular target: T11, ELF5 (Homo sapiens, UniProt Q9UKW6-2 1-255); settings: protein: recombinant; tags: N-terminal GST; dsDNA, one strand shown
T11 sequence: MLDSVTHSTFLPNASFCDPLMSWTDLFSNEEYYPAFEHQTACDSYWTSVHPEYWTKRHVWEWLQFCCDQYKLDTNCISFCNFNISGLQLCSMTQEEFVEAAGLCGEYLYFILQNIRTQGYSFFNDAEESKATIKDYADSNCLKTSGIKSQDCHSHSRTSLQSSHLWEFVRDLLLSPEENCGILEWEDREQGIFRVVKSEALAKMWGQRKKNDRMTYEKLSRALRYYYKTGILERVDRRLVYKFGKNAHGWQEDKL
Method in brief: as §1

ETV3 = molecular target: T12, ETV3 (Homo sapiens, UniProt P41162-2 1-143); settings: protein: recombinant; tags: N-terminal GST; dsDNA, one strand shown
T12 sequence: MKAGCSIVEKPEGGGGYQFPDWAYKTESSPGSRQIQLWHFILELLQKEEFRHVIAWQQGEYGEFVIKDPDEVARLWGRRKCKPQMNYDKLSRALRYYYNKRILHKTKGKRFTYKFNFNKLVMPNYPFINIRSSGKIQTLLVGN
Method in brief: as §1

ETV6 = ETV6 (Homo sapiens, UniProt P41212 1-452); settings: protein: recombinant; tags: N-terminal GST; dsDNA, one strand shown
Method in brief: as §1

ELF4, sequence (Q99607 whole entry): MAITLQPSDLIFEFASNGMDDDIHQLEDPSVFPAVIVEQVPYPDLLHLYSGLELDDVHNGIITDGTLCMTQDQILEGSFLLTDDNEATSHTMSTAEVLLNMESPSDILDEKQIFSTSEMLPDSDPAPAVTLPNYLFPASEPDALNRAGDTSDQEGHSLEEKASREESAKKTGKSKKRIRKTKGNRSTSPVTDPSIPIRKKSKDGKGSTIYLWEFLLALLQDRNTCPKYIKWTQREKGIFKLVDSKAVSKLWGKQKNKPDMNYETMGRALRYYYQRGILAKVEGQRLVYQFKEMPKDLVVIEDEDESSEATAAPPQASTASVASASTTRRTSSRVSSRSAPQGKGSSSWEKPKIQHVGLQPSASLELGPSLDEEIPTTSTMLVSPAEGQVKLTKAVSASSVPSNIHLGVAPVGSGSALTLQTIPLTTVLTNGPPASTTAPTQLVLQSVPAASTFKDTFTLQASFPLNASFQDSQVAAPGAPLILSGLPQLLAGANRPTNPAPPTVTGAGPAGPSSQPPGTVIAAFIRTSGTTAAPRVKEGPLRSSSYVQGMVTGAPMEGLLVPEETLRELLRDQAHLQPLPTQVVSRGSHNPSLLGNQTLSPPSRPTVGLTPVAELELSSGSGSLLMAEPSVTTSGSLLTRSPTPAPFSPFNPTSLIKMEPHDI
CRX, sequence (O43186 whole entry): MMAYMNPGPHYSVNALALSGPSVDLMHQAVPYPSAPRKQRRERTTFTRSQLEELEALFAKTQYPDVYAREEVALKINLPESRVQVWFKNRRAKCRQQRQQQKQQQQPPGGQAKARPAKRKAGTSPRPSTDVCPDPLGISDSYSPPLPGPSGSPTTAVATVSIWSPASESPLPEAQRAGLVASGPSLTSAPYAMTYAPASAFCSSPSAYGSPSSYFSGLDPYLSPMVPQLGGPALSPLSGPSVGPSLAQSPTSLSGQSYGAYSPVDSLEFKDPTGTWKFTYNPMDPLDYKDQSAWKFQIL
ETV5, sequence (P41161 whole entry): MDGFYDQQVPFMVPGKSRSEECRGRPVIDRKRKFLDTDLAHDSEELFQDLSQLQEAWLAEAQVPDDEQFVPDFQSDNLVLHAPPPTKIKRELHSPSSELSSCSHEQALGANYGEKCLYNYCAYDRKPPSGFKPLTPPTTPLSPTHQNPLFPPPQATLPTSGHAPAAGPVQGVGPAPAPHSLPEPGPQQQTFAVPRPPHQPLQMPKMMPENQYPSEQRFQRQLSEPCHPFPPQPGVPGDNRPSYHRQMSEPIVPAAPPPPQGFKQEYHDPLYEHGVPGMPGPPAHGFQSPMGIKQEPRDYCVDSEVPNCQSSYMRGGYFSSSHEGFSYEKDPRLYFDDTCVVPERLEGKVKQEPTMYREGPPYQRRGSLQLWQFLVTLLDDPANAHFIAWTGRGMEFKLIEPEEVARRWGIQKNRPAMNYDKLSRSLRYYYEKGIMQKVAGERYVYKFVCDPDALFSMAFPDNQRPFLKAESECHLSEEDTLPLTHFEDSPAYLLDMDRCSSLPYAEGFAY
ETV6, sequence (P41212 whole entry): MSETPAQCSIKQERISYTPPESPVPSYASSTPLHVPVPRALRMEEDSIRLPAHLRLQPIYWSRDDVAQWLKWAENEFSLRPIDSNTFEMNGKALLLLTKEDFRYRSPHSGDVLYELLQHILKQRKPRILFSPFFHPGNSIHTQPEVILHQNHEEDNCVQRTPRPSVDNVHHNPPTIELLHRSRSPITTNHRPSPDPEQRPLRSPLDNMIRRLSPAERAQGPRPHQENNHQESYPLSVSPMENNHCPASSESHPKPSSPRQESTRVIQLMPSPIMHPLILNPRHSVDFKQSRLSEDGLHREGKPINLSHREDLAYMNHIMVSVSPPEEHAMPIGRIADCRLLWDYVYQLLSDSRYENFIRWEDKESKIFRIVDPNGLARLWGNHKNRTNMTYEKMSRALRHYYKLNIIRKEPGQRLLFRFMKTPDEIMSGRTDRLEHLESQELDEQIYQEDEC
HSF1, sequence (Q00613 whole entry): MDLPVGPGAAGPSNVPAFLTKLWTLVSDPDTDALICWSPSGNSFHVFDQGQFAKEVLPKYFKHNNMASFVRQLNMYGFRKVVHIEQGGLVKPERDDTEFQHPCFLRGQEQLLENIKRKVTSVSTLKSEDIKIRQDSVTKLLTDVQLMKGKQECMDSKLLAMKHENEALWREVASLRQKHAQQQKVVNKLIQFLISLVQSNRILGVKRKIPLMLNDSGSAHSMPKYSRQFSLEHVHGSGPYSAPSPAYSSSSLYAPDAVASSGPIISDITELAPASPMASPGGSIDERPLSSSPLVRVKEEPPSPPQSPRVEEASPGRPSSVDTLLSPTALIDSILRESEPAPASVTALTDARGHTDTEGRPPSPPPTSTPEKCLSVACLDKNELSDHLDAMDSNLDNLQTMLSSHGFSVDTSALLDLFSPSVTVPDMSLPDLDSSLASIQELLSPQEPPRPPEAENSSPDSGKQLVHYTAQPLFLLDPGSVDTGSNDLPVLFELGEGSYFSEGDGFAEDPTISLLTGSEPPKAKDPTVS
ETV1, sequence (P50549 whole entry): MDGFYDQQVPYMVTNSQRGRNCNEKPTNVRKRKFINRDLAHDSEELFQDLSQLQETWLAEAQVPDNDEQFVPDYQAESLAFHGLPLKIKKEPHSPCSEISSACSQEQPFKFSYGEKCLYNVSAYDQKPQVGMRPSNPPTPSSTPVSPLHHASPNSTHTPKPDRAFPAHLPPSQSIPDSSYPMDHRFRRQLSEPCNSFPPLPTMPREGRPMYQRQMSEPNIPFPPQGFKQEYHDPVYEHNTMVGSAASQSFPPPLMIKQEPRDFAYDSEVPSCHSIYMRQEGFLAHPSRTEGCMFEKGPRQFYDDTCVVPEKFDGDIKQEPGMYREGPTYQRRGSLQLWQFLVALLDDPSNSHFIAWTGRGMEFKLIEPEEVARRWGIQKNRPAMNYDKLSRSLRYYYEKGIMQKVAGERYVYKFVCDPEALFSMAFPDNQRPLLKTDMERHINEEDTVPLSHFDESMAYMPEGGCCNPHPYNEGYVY

In the case of AAGTAT, the binding signal (FEV) was 1.34 fold enrichment (6-mer frequency, TF over GST control), the binding signal (ETV5) was 1.38 fold enrichment (6-mer frequency, TF over GST control) and the binding signal (HSF1) was 1.38 fold enrichment (6-mer frequency, TF over GST control). The binding signal (SPIC) was 1.49 fold enrichment (6-mer frequency, TF over GST control), the binding signal (ELF4) was 1.4 fold enrichment (6-mer frequency, TF over GST control) and the binding signal (ELK4) was 1.31 fold enrichment (6-mer frequency, TF over GST control). For the same sequence, the binding signal (ETV2) was 1.42 fold enrichment (6-mer frequency, TF over GST control), the binding signal (ELF3) was 1.35 fold enrichment (6-mer frequency, TF over GST control) and the binding signal (CRX) was 1.57 fold enrichment (6-mer frequency, TF over GST control). The binding signal (ETV1) was 1.44 fold enrichment (6-mer frequency, TF over GST control), the binding signal (ERF) was 1.38 fold enrichment (6-mer frequency, TF over GST control) and the binding signal (ETV3L) was 1.47 fold enrichment (6-mer frequency, TF over GST control). For the same sequence, the binding signal (ETS2) was 1.46 fold enrichment (6-mer frequency, TF over GST control), the binding signal (SPDEF) was 1.31 fold enrichment (6-mer frequency, TF over GST control) and the binding signal (ETV7) was 1.5 fold enrichment (6-mer frequency, TF over GST control). The binding signal (ELF5) was 1.56 fold enrichment (6-mer frequency, TF over GST control), the binding signal (ETV3) was 1.46 fold enrichment (6-mer frequency, TF over GST control) and the binding signal (ETV6) was 1.58 fold enrichment (6-mer frequency, TF over GST control).
